Data published in publication PMC5913336, “True equilibrium measurement of transcription factor-DNA binding affinities using automated polarization microscopy”.

Molecular target: T1, Kni (Drosophila melanogaster, UniProt P10734 2-102)
T1 sequence: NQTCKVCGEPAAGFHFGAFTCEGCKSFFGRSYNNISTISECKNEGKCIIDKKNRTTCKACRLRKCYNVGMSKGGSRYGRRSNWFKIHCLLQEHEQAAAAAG
Experiment: FP; 33 mM phosphate pH 7.0, 90 mM NaCl, 0.01% Tween 20, 0.1 mM DTT, 0.5% agarose; room temperature
Settings: tags: N-GST (pGEX-6P-1, kept); dsDNA, one strand shown

Row | Sequence | binding signal | Kd [nM]
1 | CAAAACTAGAGAACT | 69.3 Kd / Kd of best base at the position | –
2 | TAAAACTAGAGCACT | 1.43 Kd / Kd of best base at the position | –
3 | CAAAACTAGAGTACT | 5.23 Kd / Kd of best base at the position | –
4 | CAAGACTAGAGCACT | 9.44 Kd / Kd of best base at the position | –
5 | CAAAACTAGAGCACT | – | ~1.8
6 | CAAAAATAGAGCACT | 2.52 Kd / Kd of best base at the position | –
7 | CGAAACTAGAGCACT | 1.31 Kd / Kd of best base at the position | –
8 | CAGAACTAGAGCACT | 1.99 Kd / Kd of best base at the position | –
9 | CAAAACTAGAGCGCT | 3.42 Kd / Kd of best base at the position | –
10 | CAAAACGAGAGCACT | 3.56 Kd / Kd of best base at the position | –
11 | CAAAACTCGAGCACT | 9.21 Kd / Kd of best base at the position | –
12 | CTAAACTAGAGCACT | 1.45 Kd / Kd of best base at the position | –
13 | CAAAGCTAGAGCACT | 16.3 Kd / Kd of best base at the position | –
14 | CACAACTAGAGCACT | 2.2 Kd / Kd of best base at the position | –
15 | CAAAACTAGAGCAAT | 2.66 Kd / Kd of best base at the position | –
16 | CAAAACTGGAGCACT | 1.5 Kd / Kd of best base at the position | –
17 | AAAAACTAGAGCACT | 1.14 Kd / Kd of best base at the position | –
18 | CAAAACTAGAGCATT | 2.42 Kd / Kd of best base at the position | –

Row | Sequence | binding signal | Kd [nM]
19 | GAAAACTAGAGCACT | 1.36 Kd / Kd of best base at the position | –
20 | CAAAACTAGACCACT | 3.9 Kd / Kd of best base at the position | –
21 | CAAAACTAGAGCACA | 2.62 Kd / Kd of best base at the position | –
22 | CAAAACCAGAGCACT | 2.45 Kd / Kd of best base at the position | –
23 | CCAAACTAGAGCACT | 1.71 Kd / Kd of best base at the position | –
24 | CAAAACTAGAGCAGT | 2.97 Kd / Kd of best base at the position | –
25 | CAAAACTAGTGCACT | 4.66 Kd / Kd of best base at the position | –
26 | CAAAACTAGAGCACG | 2.74 Kd / Kd of best base at the position | –
27 | CAAAACTAGAGCTCT | 7.77 Kd / Kd of best base at the position | –
28 | CAAACCTAGAGCACT | 16.3 Kd / Kd of best base at the position | –
29 | CAAAAGTAGAGCACT | 1.65 Kd / Kd of best base at the position | –
30 | CAAAACTAGAACACT | 3.87 Kd / Kd of best base at the position | –
31 | CAAAACTAGGGCACT | 2.34 Kd / Kd of best base at the position | –
32 | CATAACTAGAGCACT | 1.93 Kd / Kd of best base at the position | –
33 | CAAAACTAGCGCACT | 9.49 Kd / Kd of best base at the position | –
34 | CAAAACAAGAGCACT | 7.6 Kd / Kd of best base at the position | –
35 | CAAAACTATAGCACT | 12.9 Kd / Kd of best base at the position | –
36 | CAAAACTAGAGCCCT | 12.1 Kd / Kd of best base at the position | –

Molecular target: T2, Pan (Drosophila melanogaster, UniProt P91943 258-356)
T2 sequence: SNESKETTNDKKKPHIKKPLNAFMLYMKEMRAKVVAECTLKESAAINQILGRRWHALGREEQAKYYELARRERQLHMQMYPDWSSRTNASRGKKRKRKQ
Experiment: as above
Settings: tags: N-GST (pGEX-6P-1, kept); dsDNA, one strand shown

Row | Sequence | binding signal
37 | AGTTTTTGATAAA | 5.89 Kd / Kd of best base at the position
38 | AGTCTTTGATAAG | 3.01 Kd / Kd of best base at the position
39 | AGTCTTTGATAGA | 1.78 Kd / Kd of best base at the position
